This passage reports cytotoxicity results from PubChem BioAssay AID430 (Sanford-Burnham Center for Chemical Genomics, 2006).

Among all 63,000 compounds or so, about 1,100 (1.7%) were called active. The list comes from a sample in which actives are over-represented; it also holds similar structures and randomly drawn compounds. Measured potencies and affinities stand elsewhere. Unmarked numbers belong to inactive results. Rule as the data show it: active = cytotoxicity above about 50%; inactive = the rest.

A short description of this experiment: HPDE-C7 pancreatic duct cell viability loss – fluorescence, HTS (AID 430).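 Also: cells exposed to compound for 48 hours before viability readout; 0% = vehicle and 100% = reference cytotoxic drug.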 The settings on record: HPDE-C7 pancreatic duct cells viability, at 10 µM, hits give high values.
`CC(OC(=O)c1cccc(NS(C)(=O)=O)c1)C(=O)Nc1ccc(N2CCOCC2)cc1` (stereo not given): the cytotoxicity is -30.2%.
As for `Cc1ccc2[nH]c(=O)c(CN(CCc3ccccc3)Cc3nnnn3CC3CCCO3)cc2c1` (stereo not given), the figure is 9.4%; as for `O=C(Nc1cccnc1)c1cc(-c2cccs2)on1`, 14.1%.
To `O=C(c1ccc(Cn2cc(Cl)cn2)cc1)N1CCN(c2ccccc2)CC1` belongs 12.3%; to `CCN(C(=O)c1coc(=O)c2ccccc12)c1cc(OC)ccc1OC`, -6.4%.
As for `CC(=O)N1CCN(Cc2cc(=O)n3cc(Cl)c(C)c(Cl)c3n2)CC1`, the figure is -7.9%.
For `CN1CCN(c2nc(-c3ccccc3)c3cc(Cl)ccc3n2)CC1`, the cytotoxicity is 4.2%.
As for `Cc1nc2cc(C(=O)OCC(=O)N(CC(C)C)C3CCS(=O)(=O)C3)ccc2n1-c1ccccc1` (stereo not given), the cytotoxicity was -10.3%.
As for `COC(=O)c1ccc(OC(=O)c2ccco2)cc1`, the figure is -14.5%.
As for `CC(NC(=O)NCCCn1ccnc1)(C(F)(F)F)C(F)(F)F`, the figure is 9.8%; as for `CCOC(=O)c1ccc(Oc2nc(SC)nc(N(C)C)n2)cc1`, -23.6%.
Consider `CC(=O)c1sc(NC(=O)C=C(C)C)nc1C`, for which the cytotoxicity was 1.3%.
As for `CCOc1ccc2noc3c2c1C(=O)c1ccccc1-3`, the figure is 29.3%.
To `Cc1c(NC(=O)Nc2cccc(Cl)c2)c(=O)n(-c2ccccc2)n1C` belongs -2.1%; to `O=C1CC(c2ccccc2)Sc2ccccc2N1` (stereo not given), -15%.
As for `O=C(NCc1ccco1)c1cc2ccccc2c(=O)o1`, the figure is -3.4%.
`O=C(O)c1oc2ccc(Br)cc2c1-n1cccc1`: the cytotoxicity is 57.8% (active).
As for `Cc1nnc2sc(-c3cc4ccccc4o3)nn12`, the figure is 5.6%; as for `Cc1cc2c(c(=O)n1CCN(C)C)C(c1ccc(Cl)cc1)C(C#N)=C(N)O2` (stereo not given), -13.8%.
`CCOC(=O)c1ccc2c(c1)nc(SC/C(O)=C(\C#N)c1nc3ccccc3[nH]1)n2CC`: the cytotoxicity was 16.2%.
To `O=C(CCCOc1ccc(Cl)cc1Cl)N1CCN(c2ccccn2)CC1` belongs 3.1%; to `Cc1cc2nc(NC3=NCN(Cc4ccc5c(c4)OCO5)CN3)nc(C)c2cc1C`, 93.4% (active); to `CNC(=O)c1ccc(N(Cc2ccccc2)S(C)(=O)=O)cc1`, 2.3%.
As for `CCNc1nc(CC)nc2c1oc1ccccc12`, the figure is -12.6%; as for `COc1ccc(-c2[nH]c(-c3ccc(F)cc3)nc2SCC(=O)NCc2ccco2)cc1OC`, 0.1%.
To `CC(C)NC(=O)Cn1c(SCC(=O)N2CCCCCC2)nc2ccccc21` belongs -7.8%.
On to `O=C(Nc1ccccc1)OCCOc1ccccc1`, for which the cytotoxicity is -17.6%.
To `CCOC(=O)c1[nH]c2c(c1C)C(=O)CC(c1ccc(OC)c(OC)c1)C2` (stereo not given) belongs -13.8%.
Regarding `Cc1cc(OCCCCCNCCO)ccc1Cl`, the cytotoxicity is 18.7%.
To `O=C(CCN1CCN(c2ccccc2F)CC1)Nc1ccccc1F` belongs -8.5%; to `CCCCN(CCCC)S(=O)(=O)c1ccc(C(=O)Nc2nnc(CSC)o2)cc1`, 73.1% (active).
As for `Cc1ccc(C(=O)CSC2=C(C#N)C(c3ccco3)C3=C(CCCC3=O)N2)cc1` (stereo not given), the figure is 76.5% (active); as for `CCOCCCNC(=O)C(c1ccc(Cl)cc1)N1CCN(C(=O)c2ccco2)CC1` (stereo not given), -11.6%; as for `Cc1cc(C)c2[nH]c(=O)c(C(c3nnnn3C3CCCC3)N3CCOCC3)cc2c1` (stereo not given), -7.3%.
On to `CCc1c(C)nc2ncnn2c1NCCc1ccc(OC)cc1`, for which the cytotoxicity is 64.9% (active).
Take `CCc1cccc(NC(=O)Cn2cccc2)c1`: the cytotoxicity is 2.1%.
As for `C=CCn1c(O)c(C2=c3ccccc3=NC2=O)sc1=Nc1ccc(O)cc1`, the figure is 111% (active); as for `CNC(=O)c1ccccc1NC(=O)c1c(O)c2c([nH]c1=O)CCCC2`, 0%.
To `COc1ccc2c(C)nc(Nc3nc(C)cc(C)n3)nc2c1` belongs -4.7%.
To `Cc1cccc(NC(=O)c2cc3n(n2)C(C(F)(F)F)CC(c2ccc4c(c2)OCO4)N3)c1` (stereo not given) belongs 74.1% (active); to `CCCCN(CC)S(=O)(=O)c1ccc(C(=O)Nc2nnc(COC)o2)cc1`, 17.5%.
As for `CC(C)n1c(SCC(N)=O)nc2c1c(=O)n(C)c(=O)n2C`, the cytotoxicity was -8.7%.
Regarding `CC1CCCN(S(=O)(=O)c2cc(Cl)ccc2Cl)C1` (stereo not given), the cytotoxicity is -32.2%.
As for `O=C(Nc1ccc(N2CCOCC2)cc1)Nc1ccc2nc(-c3ccco3)c(-c3ccco3)nc2c1`, the figure is 76.2% (active); as for `COC(=O)CCSCC(=O)Nc1cc(C)on1`, -18%; as for `CCOC(=O)CS(=O)(=O)c1ccc2ccccc2c1`, -10.2%.
As for `Cc1ccccc1-c1nnc2s/c(=C\c3ccc(N(C)C)cc3)c(=O)n12`, the figure is 2.2%.
As for `COc1ccc(C(=O)N2CCN(c3ccc(C)cc3C)CC2)cc1OC`, the figure is -9.6%; as for `O=C(C1CCN(S(=O)(=O)c2ccc(Br)s2)CC1)N1CCc2ccccc21`, 10.9%; as for `CCOc1cc(NC(=O)c2ccco2)c(OCC)cc1NC(=O)CCC(=O)NCc1cccnc1`, 32.8%.
With `CC1Cc2ccccc2N1C(=O)CSc1nnc(NC(=O)Cc2cccs2)s1` (stereo not given), the cytotoxicity is -10%.
To `CCC(c1nnnn1Cc1ccco1)N(Cc1cc2cc(OC)ccc2[nH]c1=O)C1CCCCC1` (stereo not given) belongs 97.7% (active).
Consider `O=c1n(Cc2ccccc2Cl)c2sc3c(c2c2ncnn12)CCCC3`, for which the cytotoxicity is -20.8%.
As for `Cc1cc(C)c2nc(N3CCCN(C(=O)c4cnccn4)CC3)c(C#N)cc2c1`, the figure is -0.7%.
Take `O=C(CSc1nnc(NCc2ccccc2)s1)c1ccco1`: the cytotoxicity is -4.8%.
`CCOc1ccc(OCc2ccc(C(=O)NCc3ccncc3)o2)cc1`: the cytotoxicity is -3%.
For `CCOc1nc2ccccc2nc1NS(=O)(=O)c1ccccc1`, the cytotoxicity is 0.8%.
For the compound `O=C(CCCCn1c(=S)[nH]c2ccsc2c1=O)NCc1ccco1`, the cytotoxicity was -3%.
With `COCCn1nnnc1C(c1ccc(OC)cc1)N1CCC(C)CC1` (stereo not given), the cytotoxicity was -5.9%.
Turning to `O=C(C1Cc2ccccc2O1)N1CCCCC1` (stereo not given), the cytotoxicity was -12.6%.
